According to paper PMC7819943, “Rice protein-binding microarrays: a tool to detect cis-acting elements near promoter regions in rice”:
In all, about 39,000 sequences were measured (“fluorescence intensity (a.u.)”: median about 4,300, highest 2% from about 39,000 on). For the sample, the highest values were picked, then their nearest neighbours and some sequences at random.

Target: T1, OsSMF1 (Oryza sativa, UniProt Q6ZLB0 1-436)
T1 sequence: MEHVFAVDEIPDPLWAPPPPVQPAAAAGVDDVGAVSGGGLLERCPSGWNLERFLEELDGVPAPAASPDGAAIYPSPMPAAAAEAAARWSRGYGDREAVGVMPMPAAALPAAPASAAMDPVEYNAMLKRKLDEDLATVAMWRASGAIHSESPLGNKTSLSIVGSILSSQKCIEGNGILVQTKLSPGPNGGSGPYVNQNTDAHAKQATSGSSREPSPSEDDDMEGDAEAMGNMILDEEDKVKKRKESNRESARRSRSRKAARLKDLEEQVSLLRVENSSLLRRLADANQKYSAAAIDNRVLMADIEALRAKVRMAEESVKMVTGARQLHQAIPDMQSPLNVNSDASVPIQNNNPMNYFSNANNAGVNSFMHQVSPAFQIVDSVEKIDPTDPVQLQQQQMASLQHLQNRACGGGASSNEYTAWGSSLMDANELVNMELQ
Experiment: protein-binding microarray (RPBM); PBS, 2% BSA, 51.3 ng/ul salmon testes DNA, 50 uM zinc acetate, 200 nM TF, 25 C, 1 h; high values mean tight binding
Conditions: protein: recombinant; tags: N-terminal polyhistidine and DsRed monomer fusion (pET32a); chain copies: 2; label: CyDye5-dUTP incorporated in the synthesized complementary strand; 3' TTTTT single-stranded linker to array surface; dsDNA, one strand shown
Method in brief: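 In PBS with 2% BSA, salmon testes DNA and 50 µM zinc acetate, 200 nM protein was incubated on a custom Agilent array at 25 °C for 1 h and then washed off. The array had been made double-stranded by primer extension with Cy5-dUTP and blocked with 2% BSA. The proteins were transcription factors fused N-terminally to polyhistidine and DsRed, expressed in E. coli BL21-CodonPlus and purified on Ni–NTA. The binding signal is per-feature fluorescence intensity (arbitrary units) from an Axon 4000B scanner.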

| Sequence | binding signal |
| --- | --- |
| CTCCCTTCCCTTCCCTTCCTCTCGCCGAACCAACGCGGAACGGAGTCACCTAGTGCAG | 3360 fluorescence intensity (a.u.) |
| CATTTATAACTTTGCTGTGTTTCACTGATGCAGGTTTTATCGGAGTCACCTAGTGCAG | 3490 fluorescence intensity (a.u.) |
| AGCTGGACAAGATCGGAATAGTAGGCCAGGCCCAAAGCAACGGAGTCACCTAGTGCAG | 49400 fluorescence intensity (a.u.) |
| CTGCTTGAATCCTTCTCGCTGAGCTGGCCTGCAGCCTTTTCGGAGTCACCTAGTGCAG | 7190 fluorescence intensity (a.u.) |
| TTTGCATACGTGCATGCTTGATGACGTCATGCTGACGTGGCGGAGTCACCTAGTGCAG | 63100 fluorescence intensity (a.u.) |
| GTTGGGGCGCCTCTGGGGCTGTCCACGTCGGATAGCTACACGGAGTCACCTAGTGCAG | 20700 fluorescence intensity (a.u.) |
| ACCACACACACACTGACACTGTGACACAACACAACACGGCCGGAGTCACCTAGTGCAG | 6920 fluorescence intensity (a.u.) |
| CGTCGATGGCGTGCGTGAGAGCCTCCACGCCTTGCTGCCGCGGAGTCACCTAGTGCAG | 4660 fluorescence intensity (a.u.) |
| GCCGCTTCGATGCTGGCGGCAGGGTGGGGCGGGGATGCCTCGGAGTCACCTAGTGCAG | 6170 fluorescence intensity (a.u.) |
| GGTGTGTGTATGTGTTTATATGGTGAGTGTACACACGTTGCGGAGTCACCTAGTGCAG | 3150 fluorescence intensity (a.u.) |
| TCAGAATGCGTGTGATGTAAAAGTTCGAGAAGACTTTGTTCGGAGTCACCTAGTGCAG | 3210 fluorescence intensity (a.u.) |
| CGCAGCAAGCGTCACGTCACCAACTGTTTGCTCCAACTGTCGGAGTCACCTAGTGCAG | 9370 fluorescence intensity (a.u.) |
| CCAAGTTCGGCTGGTCGCCACGCCACCCATCTCCATCTTCCGGAGTCACCTAGTGCAG | 4140 fluorescence intensity (a.u.) |
| AATACCGACGTGTCTAGACCTCAGCGACACACTGGAGCGTCGGAGTCACCTAGTGCAG | 5000 fluorescence intensity (a.u.) |
| TTCCCCTTCCGCGACTGCGAGCTTCTCCGCCGCCGCCGCCCGGAGTCACCTAGTGCAG | 3160 fluorescence intensity (a.u.) |
| ATAATGAAAATGAGAATTCATGCCAGCTCTGCAAAGTGGACGGAGTCACCTAGTGCAG | 4780 fluorescence intensity (a.u.) |
| CTTGGATCCAACGGCCACGGCTCTCTCATCGCCGCGCCCCCGGAGTCACCTAGTGCAG | 46100 fluorescence intensity (a.u.) |
| TTTAGAATACTGCTCATACGTCAGTAACAAAGTCACACGACGGAGTCACCTAGTGCAG | 3880 fluorescence intensity (a.u.) |
| AAACTTCTCTTCAGATAAAGATTTACTACCGTGTCAAATTCGGAGTCACCTAGTGCAG | 3800 fluorescence intensity (a.u.) |
| CGTACGGATATGCCCACGTGGCGAAGTCCCACGACGCCACCGGAGTCACCTAGTGCAG | 9930 fluorescence intensity (a.u.) |
| CTCGAGAGTTATTTATTATTTATATTTCCAAAGGTTTGACCGGAGTCACCTAGTGCAG | 25900 fluorescence intensity (a.u.) |

| Sequence | binding signal |
| --- | --- |
| GAGCTCCGACGAGCACCTCCCTGAAGCGTGGCAGGTCGAGCGGAGTCACCTAGTGCAG | 3900 fluorescence intensity (a.u.) |
| ACACTCTCGATGTATAGATTCACCCACGAGATGATGTGGCCGGAGTCACCTAGTGCAG | 6570 fluorescence intensity (a.u.) |
| CCCGTCGTTGTCCACCCCGTCCCATTCCACGACCGTCGTCCGGAGTCACCTAGTGCAG | 3390 fluorescence intensity (a.u.) |
| CTAATATATTGACGTGTAATTCTTTTGTGTGTTTGTGAAACGGAGTCACCTAGTGCAG | 6530 fluorescence intensity (a.u.) |
| CTGGCACGTAAGCGTTACCGTGGCATGCCACGTCATCTCACGGAGTCACCTAGTGCAG | 39600 fluorescence intensity (a.u.) |
| TGTGACCCATTCTAATACAATAAATCTGGACATGTGTACTCGGAGTCACCTAGTGCAG | 3630 fluorescence intensity (a.u.) |
| TCCTCTTCTCCTCCGCCGCATCAGCAATCTCTCTTTCTACCGGAGTCACCTAGTGCAG | 4100 fluorescence intensity (a.u.) |
| GTGATCTTTCCACATACAGAGAGAGAGAGAGCTTGGGATTCGGAGTCACCTAGTGCAG | 40900 fluorescence intensity (a.u.) |
| TCCCCTTCACCGCAACTTCGGCGAAGTCAAGAAGGAGTAGCGGAGTCACCTAGTGCAG | 43800 fluorescence intensity (a.u.) |
| GATAAATATAGGAATGTTTATAATACTAAATTAATTTAATCGGAGTCACCTAGTGCAG | 28300 fluorescence intensity (a.u.) |
| TTTCCCCGGTGGATCGTGTTCGGACACGTCGCGGCCCCTCCGGAGTCACCTAGTGCAG | 6200 fluorescence intensity (a.u.) |
| CACATCGAACGGTCCAAGAACAACCACATCACCAATGTGCCGGAGTCACCTAGTGCAG | 3710 fluorescence intensity (a.u.) |
| GCCGCGCCGTCCTGTGTGTGCGTGGCGCCAATGCATGCTACGGAGTCACCTAGTGCAG | 3590 fluorescence intensity (a.u.) |
| GATCTCCTTTACACGTGATGTTGACGTGGCGTTTAGGTGGCGGAGTCACCTAGTGCAG | 26500 fluorescence intensity (a.u.) |
| TTCGTGTGCCTAGGAAAATGGTATCCAAACCCCTCAAAATCGGAGTCACCTAGTGCAG | 4190 fluorescence intensity (a.u.) |
| TGGCTTCACTTGCAACGGTACAAGAACCACCATCACTTCCCGGAGTCACCTAGTGCAG | 40100 fluorescence intensity (a.u.) |
| TTATAATATATATAATAAATAAATGTATGTTTACTTATAGCGGAGTCACCTAGTGCAG | 19300 fluorescence intensity (a.u.) |
| TAACAAATAACCTTAAGTCCTTAACAAATAATAAGTGCACCGGAGTCACCTAGTGCAG | 3190 fluorescence intensity (a.u.) |
| GTCCATATATCCGATGTGACACGCCAACACTTTTCGTATCCGGAGTCACCTAGTGCAG | 4090 fluorescence intensity (a.u.) |
| AGCAGAGTGATCTCTGATGGTCACGGGCCGAGAAGGGAAGCGGAGTCACCTAGTGCAG | 45700 fluorescence intensity (a.u.) |
| GTGTGCCGCCGCCGCTGACTCCGGAGGGAGAGGACGAGCTCGGAGTCACCTAGTGCAG | 3320 fluorescence intensity (a.u.) |
